Measured values as given in PubChem BioAssay (NCATS).
Inconclusive results are not listed. Where a call stands in place of a potency, no number is given. Calls of active or inactive are those of the source. Calls follow the shape of the dose curve; as a rule, active = well fitted cell-killing curve with a large enough effect; inconclusive = small, poorly fitted or top-dose-only effect, or effect the other way; inactive = flat fitted curve, though single readings scatter.

How the values were obtained:
Test in all cases: Primary qHTS to identify gynecologic anti-cancer compounds using libraries of approved drugs and bioactive compounds (AID 1345084); also: nearly all actives have a fitted effect of over 55% in size
Settings in all cases: Gynecologic cancer cell panel viability, ATPlite luminescence, 48 h; series mostly up to 57.5 µM
[1] = tested on: PA-1
How it was run: (§1)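 Five-concentration response, 48 h; readout is ATP-driven luciferase luminescence.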

[2] = tested on: SKOV3
How it was run: as §1

[3] = tested on: Tov-21-G
How it was run: as §1
Potency is read from the fitted curve at half-maximal effect.

SMILES | Potency [1] | Potency [2] | Potency [3]
COc1ccc(C2(CNC(=O)c3ccc(NC(=O)c4ccco4)cc3)CCOCC2)cc1 | inactive | inactive | inactive
CCCC1(CCC)CCC2(CCN(CCCN(CC)CC)C2)CC1 | 5.01 µM (active) | 7.94 µM (active) | 6.31 µM (active)
C[C@@H](Nc1ncnc2[nH]c(-c3ccc(O)cc3)cc12)c1ccccc1 | inactive | – | –
COc1cc(NC(=O)c2cccc(-n3cc(NC(=O)Nc4cccc(C)c4)cn3)c2)cc(OC)c1OC | inactive | – | –
CC(OC1OCCN(Cc2n[nH]c(=O)[nH]2)C1c1ccc(F)cc1)c1cc(C(F)(F)F)cc(C(F)(F)F)c1 (configuration not stated) | inactive | inactive | inactive
CC(=O)C1=CCC2C3CC=C4CC(O)CC(O)C4(C)C3C(O)CC12C (configuration not stated) | inactive | – | –
CCC1C(=O)N(C)c2cnc(Nc3ccc(C(=O)NC4CCN(C)CC4)cc3OC)nc2N1C1CCCC1 (configuration not stated) | 1.78 µM (active) | 6.31 µM (active) | –
CNC1CN(c2ccc3c(=O)c(C(=O)O)cn(-c4nccs4)c3n2)CC1OC (configuration not stated) | 1.41 µM (active) | – | –
COC(=O)N1CCC(n2ncc3c(N4CCOCC4)nc(-c4ccc(NC(=O)NC5CC5)cc4)nc32)CC1 | 1.41 µM (active) | – | –
O=C1C[C@]23C=CCN4CCC5c6cc7c(cc6N1[C@@]5(CC2)C43)OCO7 (some centres not stated) | inactive | – | –
Cc1[nH]c(/C=C2\C(=O)Nc3ccc(S(=O)(=O)N(C)c4cccc(Cl)c4)cc32)c(C)c1C(=O)N1CCN(C)CC1 | inactive | inactive | inactive
COC(=O)C1=CO[C@@H](O[C@@H]2O[C@H](CO)[C@@H](O)[C@H](O)[C@H]2O)[C@H]2[C@@H]1C=C[C@]21C=C([C@H](C)OC(=O)/C=C/c2ccc(O)cc2)C(=O)O1 | 12.6 µM (active) | 8.91 µM (active) | –
